PubChem BioAssay (NCATS)
Active and inactive are the calls of the source. The call rests on the fitted dose curve; in most records, active means well fitted curve in the direction sought with a large enough effect; inconclusive means small, poorly fitted or top-dose-only effect, or another doubt; inactive means no such curve, though single readings can be large or run the other way.

Biological target: Methanococcus maripaludis chaperonin (MmCpn) (UniProt Q6LX38)
Experiment: High-Throughput Screening for Modulators of Cytosolic Chaperonin Activity: MmCpn Primary Screen (AID 488978)
Details: Purified MmCpn ATPase activity, ADP HTRF detection, 10 min; series mostly up to 76.9 µM
Method in brief: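 ADP formation read by HTRF Transcreener, 665/590 nm emission after 320 nm excitation. Enzyme: archaeal chaperonin at 50 nM final; substrate ATP 30 uM final; 10 min, 37C, after 5 min compound preincubation at RT.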

Methanococcus maripaludis chaperonin (MmCpn), sequence (Q6LX38 1-543): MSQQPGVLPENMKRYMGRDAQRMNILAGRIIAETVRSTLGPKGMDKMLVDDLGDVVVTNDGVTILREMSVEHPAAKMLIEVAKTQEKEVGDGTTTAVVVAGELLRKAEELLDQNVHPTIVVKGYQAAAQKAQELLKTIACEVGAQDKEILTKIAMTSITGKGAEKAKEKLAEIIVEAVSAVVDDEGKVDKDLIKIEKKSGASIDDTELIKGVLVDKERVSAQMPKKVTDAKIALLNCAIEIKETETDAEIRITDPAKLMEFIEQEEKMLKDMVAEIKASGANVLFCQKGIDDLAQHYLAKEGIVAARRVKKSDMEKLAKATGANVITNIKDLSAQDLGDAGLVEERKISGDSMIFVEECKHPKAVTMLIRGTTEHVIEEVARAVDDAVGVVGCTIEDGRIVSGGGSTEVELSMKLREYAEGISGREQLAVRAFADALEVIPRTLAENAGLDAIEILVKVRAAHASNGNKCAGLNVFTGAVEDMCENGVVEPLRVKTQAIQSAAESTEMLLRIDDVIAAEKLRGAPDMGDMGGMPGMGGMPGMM

**Q.** `CC(=O)N[C@@H](CS)C(=O)O` was tested. Which outcome did it give?
**A.** inactive

**Q.** `COC(=O)[C@@H]1[C@H]2C[C@H]3c4[nH]c5ccccc5c4CCN3C[C@@H]2CC[C@@H]1O` was tested. Which outcome did it give?
**A.** inactive

**Q.** For `CCCNC(=O)NS(=O)(=O)c1ccc(Cl)cc1`, which outcome is on record?
**A.** inactive

**Q.** With `CC(=O)c1ccc(S(=O)(=O)NC(=O)NC2CCCCC2)cc1` as the compound, how does the outcome read?
**A.** inactive

**Q.** How did the outcome turn out when `Clc1ccc(Cn2c(CN3CCCC3)nc3ccccc32)cc1` was run?
**A.** inactive

**Q.** How did the outcome turn out when `O=C(O)CCc1nc(-c2ccccc2)c(-c2ccccc2)o1` was run?
**A.** inactive

**Q.** How did the outcome turn out when `CC(C)NCC(O)COc1cccc2[nH]ccc12` (configuration not stated) was run?
**A.** inactive

**Q.** With `O=C1NCC2(CCN(CCc3ccccc3)CC2)O1` as the compound, how does the outcome read?
**A.** inactive

**Q.** Which outcome does the source give for `CC(=O)CCCCn1c(=O)c2c(ncn2C)n(C)c1=O` here?
**A.** inactive

**Q.** `CN(C)CCC(c1ccccc1)c1ccccn1` (configuration not stated) was tested. Which outcome did it give?
**A.** inactive

**Q.** `CC(C)OC(=O)C(C)(C)Oc1ccc(C(=O)c2ccc(Cl)cc2)cc1` was tested. Which outcome did it give?
**A.** inactive

**Q.** For `O=c1c(-c2ccc(O)cc2)coc2cc(O)ccc12`, which outcome is on record?
**A.** inactive

**Q.** For `CCN(CC)C(=O)c1ccc(O)c(OC)c1`, which outcome is on record?
**A.** inactive

**Q.** `CCN1CCC[C@H]1CNC(=O)c1cc(S(N)(=O)=O)ccc1OC` was tested. Which outcome did it give?
**A.** inactive

**Q.** Which outcome does the source give for `NC(N)=Nc1nc(CSCC/C(N)=N/S(N)(=O)=O)cs1` here?
**A.** inactive

**Q.** How did the outcome turn out when `Cc1cccc(C)c1OCC(C)N` (configuration not stated) was run?
**A.** inactive

**Q.** `O=C1NC(=O)C(c2ccccc2)(c2ccccc2)N1` was tested. Which outcome did it give?
**A.** inactive

**Q.** How did the outcome turn out when `C[N+](C)(C)CCCCCC[N+](C)(C)C` was run?
**A.** inactive

**Q.** For `CCN(CC)CCOC(=O)c1ccc(N)cc1`, which outcome is on record?
**A.** inactive

**Q.** With `NCCS` as the compound, how does the outcome read?
**A.** inactive

**Q.** `COc1ccccc1N1CCN(CCCNc2cc(=O)n(C)c(=O)n2C)CC1` was tested. Which outcome did it give?
**A.** inactive

**Q.** `CCCCC1C(=O)N(c2ccccc2)N(c2ccccc2)C1=O` was tested. Which outcome did it give?
**A.** inactive
